Experiment [1] is described as follows: qHTS assay to identify small molecule antagonists of the estrogen related receptor (ERR) signaling pathway from Tox21 library - cell viability counter screen (AID 1224834). Note: nearly all actives have a fitted effect of over 30% in size. Put shortly: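 Seeded ERR cells were rested 6 h at 37 C/5% CO2 before compounds, positive and negative controls or DMSO were added. Incubation continued for 17.5 h, and viability was then quantified by CellTiter-Fluor fluorescence.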

For experiment [2], the target named is Luciferin 4-monooxygenase (Photinus pyralis) (UniProt P08659). In words: qHTS assay to identify small molecule inhibitors of firefly luciferase (AID 1224835). Note: nearly all actives have a fitted effect of over 25% in size. Note: potency is the fitted concentration of half-maximal effect. Put shortly: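 Quantitative HTS format; KM concentrations of both substrates. Purified P. pyralis FLuc activity quantified from luminescence images.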
Chain of Luciferin 4-monooxygenase (Photinus pyralis) (P08659 whole entry, looked up): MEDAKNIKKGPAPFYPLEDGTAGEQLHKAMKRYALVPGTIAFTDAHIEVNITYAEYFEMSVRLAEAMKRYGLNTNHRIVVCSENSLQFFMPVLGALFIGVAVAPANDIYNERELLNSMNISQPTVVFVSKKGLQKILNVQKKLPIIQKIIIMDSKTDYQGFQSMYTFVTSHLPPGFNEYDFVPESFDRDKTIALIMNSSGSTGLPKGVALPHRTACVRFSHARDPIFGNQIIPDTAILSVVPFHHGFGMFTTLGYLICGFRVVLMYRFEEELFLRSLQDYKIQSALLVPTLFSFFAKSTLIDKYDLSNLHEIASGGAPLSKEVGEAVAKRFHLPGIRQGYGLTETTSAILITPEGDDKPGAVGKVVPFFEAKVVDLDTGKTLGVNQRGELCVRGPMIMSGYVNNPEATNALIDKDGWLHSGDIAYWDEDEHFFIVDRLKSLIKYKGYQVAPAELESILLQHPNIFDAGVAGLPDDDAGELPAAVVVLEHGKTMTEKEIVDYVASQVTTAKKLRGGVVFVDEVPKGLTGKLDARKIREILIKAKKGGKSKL
Background: qHTS replaces the single test concentration by a dilution series.

The nature of experiment [3]: qHTS assay to identify small molecule agonists of the constitutive androstane receptor (CAR) signaling pathway - cell viability counter screen (AID 1224836). Note: nearly all actives have a fitted effect of over 45% in size. Put shortly:
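Multiplexed viability check: HepG2-CYP2B6-hCAR cells, 15-point compound dosing, 0.75 uM PK11195 final, 23 h at 37 C, CellTiter-Fluor fluorescence.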

Experiment [4] has as its target Nuclear receptor subfamily 1 group I member 3 (Homo sapiens) (UniProt Q14994). In words: qHTS assay to identify small molecule antagonists of the constitutive androstane receptor (CAR) signaling pathway (AID 1224838).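 Note: HepG2 cells stably expressing hCAR with CYP2B6 luciferase reporter stimulated by CITCO; nearly all actives have a fitted effect of over 40% in size.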 Put shortly: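 Human hepatoma HepG2 cells expressing hCAR and a CYP2B6 promoter (2.2 kb) luciferase construct; compound titration (15 points) with 50 nM CITCO final, 24 h at 37 C/5% CO2; luminescence via ONE-Glo after 30 min at room temperature.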

Experiment [5] shares this target. In words: qHTS assay to identify small molecule agonists of the constitutive androstane receptor (CAR) signaling pathway (AID 1224839).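 Note: HepG2 cells stably carrying human CAR and a CYP2B6 luciferase reporter; nearly all actives have a fitted effect of over 15% in size.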 Put shortly:
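Using human hepatoma HepG2 cells engineered with hCAR and a CYP2B6-2.2kb reporter, 15-concentration compound series were incubated 24 h alongside PK11195 at 0.75 uM final, with luminescence quantified afterwards.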

Experiment [6] is described as follows: qHTS assay to identify small molecule antagonists of the estrogen related receptor signaling pathway with the pleiotropic PPARgamma coactivator (PGC) from Tox21 10K library - cell viability counter screen (AID 1224840; active = well fitted cell-killing curve with a large enough effect in the repeat runs, not every such curve was filed as active; note: nearly all actives have a fitted effect of over 40% in size). In a few lines: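 Seeded PGC/ERR cells (2,000/well, 6 h, 37 C/5% CO2) get compound by pin tool; 17.5 h incubation at 37 C; CellTiter-Fluor added, 30 min, fluorescence measured.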

Experiment [7] deals with Thyrotropin receptor (Homo sapiens) (UniProt P16473). Put plainly: qHTS assay to identify small molecule agonists of the thyroid stimulating hormone receptor (TSHR) signaling pathway (AID 1224843; calls by dose curve; note: nearly all actives have a fitted effect of over 45% in size). In a few lines:
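Compounds are titrated over 15 concentrations, in triplicate, onto TSHR-HEK293 cells seeded at 800/well. Plates sit 30 min at room temperature before cAMP-d2 and anti-cAMP cryptate are added; signal is read after a further hour.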

Experiment [8] in a line: qHTS assay to identify small molecule agonists of the hypoxia (HIF-1) signaling pathway - cell viability counter screen (AID 1224844; calls by dose curve; note: nearly all actives have a fitted effect of over 50% in size). Put shortly: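 HRE-bla ME-180; 0.5% dFBS; cpd 17 h, 37C, 5% CO2; CellTiter-Glo lum., 30 min RT, post-FRET read, same wells.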
Experiment [9] in a line: qHTS assay to identify small molecule agonists of H2AX (AID 1224845; active = well fitted activation curve with a large enough effect in the signal ratio in the repeat runs, not every such curve was filed as active; the % refers to the signal ratio). Put shortly:
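Wild-type CHO-K1 cells plated overnight, then exposed 3 hr at 37C to compounds at 15 concentrations (0.76% DMSO). Lysed, then HTRF anti-pH2AX(S139)-cryptate/anti-H2AX-d2 detection after 24 hr at room temperature; emissions 665 and 620 nm.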

A short description of experiment [10]: qHTS assay to identify small molecule agonists of H2AX - cell viability counter screen (AID 1224847; calls by dose curve; note: top concentration of the series differs between compounds; nearly all actives have a fitted effect of over 30% in size). Put shortly: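 After overnight plating of 1000 CHO-K1 cells per well, a 15-concentration compound series was applied for 3 hr at 37C. Luminescence from CellTiter-Glo, read following 30 min at room temperature, reflected cell viability.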
Experiment [11] can be described thus: qHTS RealTime-Glo MT Cell Viability Assay in HepG2 cells - 24 hour (AID 1224867). Note: nearly all actives have a fitted effect of over 50% in size. Put shortly:
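Real-time, nonlytic viability: 600 HepG2 cells/well mixed with NanoLuc enzyme plus prosubstrate; 5 h settle, compound (DMSO) added by pintool; luminescence monitored over 40 h at 37 C.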

Experiment [12] can be described thus: qHTS RealTime-Glo MT Cell Viability Assay in HEK293 cells - 32 hour (AID 1224868). Note: top concentration of the series differs between compounds; nearly all actives have a fitted effect of over 50% in size. Put shortly: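 Cells + reagent dispensed (600 cells/well, HEK293) → 5 h at 37 C/5% CO2 → 23 nL compound in DMSO pinned → 40 h at 37 C → luminescence read at 0, 8, 16, 24, 32, 40 h.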
Experiment [13] in a line: A CellTox Green Cytotoxicity Assay to monitor cytotoxicity in HEK293 cells - 0 hour (AID 1224869). Note: nearly all actives have a fitted effect of over 50% in size. In a few lines:
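Tox21 screen in HEK293: membrane-impermeant cyanine dye fluoresces on binding dead-cell DNA; compound pinned 5 h post-seeding, plates held at 37 C, signal read repeatedly through 40 h.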

A short description of experiment [14]: qHTS RealTime-Glo MT Cell Viability Assay in HepG2 cells - 40 hour (AID 1224870). Note: nearly all actives have a fitted effect of over 50% in size. In a few lines: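 HepG2 cells mixed with RealTime-Glo MT reagents (NanoLuc plus cell-permeant prosubstrate) were seeded at 600 cells/well, incubated 5 h at 37 C/5% CO2, then pinned with compounds in DMSO; nonlytic luminescence tracked viability during 40 h treatment.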
Experiment [15] is described as follows: qHTS assay to identify small molecule agonists of the hypoxia (HIF-1) signaling pathway (AID 1224846; active = well fitted activation curve with a large enough effect in the signal ratio in the repeat runs, not every such curve was filed as active; the % refers to the signal ratio). In a few lines:
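Reporter induction in HRE-bla ME-180 cells is taken as agonism: cells sit 5 hrs after plating, receive compounds or DMSO only, incubate 17 hrs at 37C under 5% CO2, and are loaded with CCF4-AM for beta-lactamase FRET measurement.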

Experiment [16] is described as follows: qHTS assay to identify small molecule antagonists of the constitutive androstane receptor (CAR) signaling pathway - cell viability counter screen (AID 1224837). Note: nearly all actives have a fitted effect of over 45% in size. In a few lines:
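To flag cytotoxic false antagonists, HepG2 hCAR/CYP2B6-2.2kb cells were treated 23 hr with 15-concentration compound series and 50 nM CITCO at 37 C/5% CO2; CellTiter-Fluor fluorescence was the measured end point.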

Experiment [17] is described as follows: qHTS assay to identify small molecule antagonists of the estrogen related receptor signaling pathway with the pleiotropic PPARgamma coactivator (PGC) from Tox21 10K library (AID 1224841; call rule not given here). Put shortly:
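Test chemicals dissolved in DMSO were applied to pre-incubated (6 h) PGC/ERR cells at 2,000 cells/well for an 18 h, 37 C treatment; reporter luminescence was then read using One-Glo.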

Experiment [18] can be described thus: qHTS assay to identify small molecule agonists of the estrogen related receptor signaling pathway with the pleiotropic PPARgamma coactivator (PGC) from Tox21 10K library (AID 1224842). Note: nearly all actives have a fitted effect of over 15% in size. In a few lines:
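PGC/ERR reporter cells (NTP line) were seeded 2,000 per well, rested 6 h at 37 C/5% CO2, then pin-dosed with compounds in DMSO for 18 h at 37 C; luciferase read by One-Glo luminescence after 30 min at room temperature.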

Experiment [19] can be described thus: qHTS assay to identify small molecule antagonists of the estrogen related receptor (ERR) signaling pathway from Tox21 library (AID 1224848). Note: nearly all actives have a fitted effect of over 50% in size. Put shortly:
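First, 2,000 ERR cells per well were plated and held 6 h at 37 C/5% CO2. Next, compounds in DMSO were pinned in and left 18 h at 37 C. Finally, ONE-Glo was added and luminescence read after 30 min at room temperature.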

A short description of experiment [20]: qHTS assay to identify small molecule agonists of the estrogen related receptor (ERR) signaling pathway from Tox21 library (AID 1224849; calls by dose curve; note: nearly all actives have a fitted effect of over 15% in size). The conditions noted are these: ERR reporter cell line, ONE-Glo luciferase, 18 h; at 92.4 µM (top of the series). In a few lines: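 Tox21 compounds tested for ERR agonism in an NTP reporter cell line: 18 h treatment at 37 C, then ONE-Glo luminescence.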

Data on eight compounds can be found in PubChem BioAssay (Tox21).

Molecules are shown by their SMILES. Where “and” joins values, the source holds several entries; their conditions need not be identical. Identical values can stand only once. Inconclusive results are not listed. The source holds several records for some structures; these can differ, active in one and inactive in another. Calls of active or inactive are those of the source. Unless noted, calls come from the whole dose curve; as a rule, active = well fitted curve in the direction sought with a large enough effect in the repeat runs; inconclusive = weak or mixed curves; inactive = no such curve, though single readings can be large; an effect the other way counts as inactive or inconclusive.
% is set by controls: 0 for no effect and ±100 for the full control effect.

Chain of Thyrotropin receptor (Homo sapiens) (P16473 whole entry, looked up): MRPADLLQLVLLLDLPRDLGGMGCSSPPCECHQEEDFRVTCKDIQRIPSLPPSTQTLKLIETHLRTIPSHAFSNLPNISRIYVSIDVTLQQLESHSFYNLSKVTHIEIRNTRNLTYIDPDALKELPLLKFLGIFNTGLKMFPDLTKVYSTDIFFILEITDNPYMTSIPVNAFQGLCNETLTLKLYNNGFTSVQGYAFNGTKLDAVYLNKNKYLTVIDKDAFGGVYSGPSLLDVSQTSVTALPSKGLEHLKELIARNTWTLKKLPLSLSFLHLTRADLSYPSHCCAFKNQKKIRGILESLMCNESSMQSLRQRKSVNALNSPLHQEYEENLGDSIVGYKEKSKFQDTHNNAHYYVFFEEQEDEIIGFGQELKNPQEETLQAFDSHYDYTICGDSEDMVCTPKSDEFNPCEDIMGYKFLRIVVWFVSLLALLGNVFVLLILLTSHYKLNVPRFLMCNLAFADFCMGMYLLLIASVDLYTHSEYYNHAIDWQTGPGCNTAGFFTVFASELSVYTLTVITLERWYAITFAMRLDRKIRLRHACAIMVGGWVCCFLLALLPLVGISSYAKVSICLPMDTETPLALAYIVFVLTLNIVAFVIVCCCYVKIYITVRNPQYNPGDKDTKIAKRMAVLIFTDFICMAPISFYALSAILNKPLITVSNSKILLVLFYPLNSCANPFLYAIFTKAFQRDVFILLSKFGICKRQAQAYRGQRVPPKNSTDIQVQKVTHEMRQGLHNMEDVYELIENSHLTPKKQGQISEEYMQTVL
Chain of Nuclear receptor subfamily 1 group I member 3 (Homo sapiens) (Q14994 whole entry, looked up): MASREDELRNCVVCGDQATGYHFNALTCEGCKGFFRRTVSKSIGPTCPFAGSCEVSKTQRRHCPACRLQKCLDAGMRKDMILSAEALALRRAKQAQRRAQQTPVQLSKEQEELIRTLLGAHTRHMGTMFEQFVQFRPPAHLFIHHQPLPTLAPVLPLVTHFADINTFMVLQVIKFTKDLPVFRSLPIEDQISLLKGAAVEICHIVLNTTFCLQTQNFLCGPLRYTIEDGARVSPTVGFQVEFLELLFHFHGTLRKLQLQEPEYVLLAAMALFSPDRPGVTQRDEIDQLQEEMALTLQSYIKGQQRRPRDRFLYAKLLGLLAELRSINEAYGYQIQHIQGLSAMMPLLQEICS

With `CCc1cccc2c3c([nH]c12)C(CC)(CC(=O)O)OCC3` (stereo not drawn), the Potency result in [1], in experiment [2], in experiment [3], in experiment [4], in experiment [5] and in [6] was “inactive” throughout. In addition, the Potency result in experiment [7], in experiment [8], in experiment [9], in experiment [10], in [11] and in experiment [12] was “inactive” throughout. The Potency result in [13] and in experiment [14] was “inactive” in each case.
As for `CN(C)C`, the Potency result in [1], in experiment [2], in experiment [3], in experiment [4], in [5] and in [6] was “inactive” throughout. Also, the Potency result in [8], in experiment [9], in [10], in [11], in [12] and in experiment [13] was “inactive” throughout. Besides, in [14], the Potency result was “inactive”. For the same compound, the call in [15] was inactive.
With `c1ccc2cc3ccccc3cc2c1`, the Potency result in experiment [1], in experiment [2], in experiment [16], in [4], in experiment [6] and in experiment [17] was “inactive” throughout. Besides, the Potency entry in experiment [18], in experiment [7], in experiment [8], in [10], in experiment [19] and in experiment [11] was “inactive” throughout. The Potency entry in experiment [12], in experiment [13] and in [14] was “inactive” in each case. Besides, in experiment [15], the call was inactive. Also, the activity change, positive = activation in [20] is 6.4% (inactive) and 19.8% (active).
As for `C1COCCN1`, the Potency entry in [1], in [2], in experiment [3], in experiment [4], in experiment [6] and in [7] was “inactive” in each case. In addition, the Potency result in experiment [8], in experiment [9], in experiment [10], in experiment [11], in experiment [12] and in experiment [13] was “inactive” in each case. In addition, the Potency entry in [14] is “inactive”. Moreover, the call in experiment [15] was inactive.
With `O=C(O)COCCN1CCN(C(c2ccccc2)c2ccc(Cl)cc2)CC1` (stereo not drawn), the Potency result in experiment [1], in experiment [2], in experiment [16], in experiment [4], in experiment [6] and in experiment [7] was “inactive” in each case. Moreover, the Potency entry in experiment [8], in experiment [10], in [11], in experiment [12], in [13] and in [14] was “inactive” each time.
For the compound `C=CCNCC=C`, the Potency entry in [1], in [2], in experiment [3], in [6], in [8] and in experiment [9] was “inactive” throughout. Further, the Potency entry in [10], in experiment [11], in experiment [12], in [13] and in [14] was “inactive” in each case. For the same compound, in experiment [15], the result was inactive.
For the compound `C=CCOC(=O)C(=C)C`, the Potency result in experiment [1], in experiment [2], in experiment [16], in [4], in experiment [6] and in experiment [17] was “inactive” throughout. Further, the Potency result in experiment [18], in experiment [7], in experiment [8], in [9], in experiment [10] and in experiment [19] was “inactive” throughout. The Potency entry in experiment [11], in experiment [12], in experiment [13] and in [14] was “inactive” each time. Besides, the compound was called inactive in experiment [15]. The activity change, positive = activation in experiment [20] is -1.6% (inactive) and 1.74% (inactive).
Consider `CCCCCCCCCCCCCO`, for which the Potency entry in experiment [1], in experiment [3], in [4], in experiment [6], in experiment [17] and in experiment [18] was “inactive” throughout. The Potency entry in experiment [8], in experiment [9], in experiment [10], in experiment [19], in experiment [11] and in experiment [12] was “inactive” throughout. Besides, the Potency entry in experiment [13] and in experiment [14] was “inactive” each time. In addition, in [2], the Potency was 82.5 µM (active). In [15], the call was inactive. Besides, in experiment [20], the activity change, positive = activation is 0.0318% (inactive) and 3.04% (inactive).
